This note sets out measurements from PubChem BioAssay AID720706 (Broad Institute, 2013).

Molecules are shown by their SMILES. Values joined by “and” are separate entries in the source; they are usually repeats but may differ in a detail not shown here. Equal entries are not always repeated. The campaign covered roughly 350,000 compounds. About 5,500 (1.6%) were called active.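 How the source made its calls: active means significant combined selectivity score with lowered wild-type GFP, culture density cut under 30%, mutant RFP and density less affected; inactive means any of these conditions unmet.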 The full list was thinned out, with actives kept by preference.

The nature of the assay: GFP drop in mixed WT/humanized-ribosome E. coli culture – GFP/RFP fluorescence, OD600, single point, bacterial rRNA inhibitor project, primary screen (AID 720706). As to conditions: E. coli WT GFP vs humanized-ribosome RFP mutants, 24 h; GFP signal change (wild-type ribosome): stronger effect = lower value, DMSO median 0, no signal -100; OD600 change: measured here: OD600 growth, DMSO median 0, no signal -100; RFP signal change: measured here: RFP humanized mutant strains, DMSO median 0, no signal -100, concentration not given here.
Take `CCS(=O)(=O)N1Cc2cc(C(=O)N(C)C)nc(-c3cccc(-c4ccc(C#N)cc4)c3)c2[C@H]1CCO`: the GFP signal change (wild-type ribosome) is 1.6% (inactive), the OD600 change was -8.16% and the RFP signal change was 0.491%.

As to `Cc1noc(C)c1S(=O)(=O)Nc1ccc2c(c1)CC(=O)N([C@@H](C)CO)C[C@H](C)[C@H](CN(C)C(=O)Nc1cccc3ccccc13)O2`, the GFP signal change (wild-type ribosome) is -2.17% (inactive), the OD600 change is -1.79% and the RFP signal change came out at 1.2%.

With `Oc1c(Br)cc(/C=N/NC(=S)NCC2CCCO2)cc1Br` (stereo unspecified), the GFP signal change (wild-type ribosome) was -32.6% (active), the OD600 change is -2.28% and the RFP signal change was 0.247%.

Turning to `O=C(NCc1nnnn1-c1ccc(Cl)cc1)c1ccc([N+](=O)[O-])o1`, the GFP signal change (wild-type ribosome) is -23% (active), the OD600 change was 2.62% and the RFP signal change is -4.79%.

With `Cc1cc(=O)[nH]c(N/N=C/c2c(C)nn(-c3ccccc3Cl)c2Cl)n1`, the GFP signal change (wild-type ribosome) was -2.91% (inactive), the OD600 change is 6.48% and the RFP signal change worked out at -1.95%.

Turning to `CC1CN(c2nc(Nc3ccccc3)nc(N)c2[N+](=O)[O-])CC(C)O1` (stereo unspecified), the GFP signal change (wild-type ribosome) was -35.4% (inactive), the OD600 change is -33.8% and the RFP signal change is -0.525%.

For the compound `COCCn1c(=O)[nH]c(=O)c2cc(C(=O)c3cc(OC)ccc3O)cnc21`, the GFP signal change (wild-type ribosome) is -0.725% (inactive), the OD600 change was -0.37% and the RFP signal change was 12.8%.

Turning to `COc1cc(/C=C/C(=O)N2CCc3ccccc3C2)cc(OC)c1OC`, the GFP signal change (wild-type ribosome) is -21.8% (active), the OD600 change was -16.9% and the RFP signal change worked out at 0.83%.

Turning to `C[C@@H]1CN([C@@H](C)CO)S(=O)(=O)c2ccc(C#Cc3cccnc3)cc2O[C@@H]1CN(C)C`, the GFP signal change (wild-type ribosome) is 11% (inactive), the OD600 change was 15.5% and the RFP signal change is 0.337%.

As for `O=C(CCc1c[nH]c2ccccc12)NCCOc1ccccc1`, the GFP signal change (wild-type ribosome) was 7.54% (inactive), the OD600 change was 3.6% and the RFP signal change is 0.609%.

`O=C(Nc1ccccc1)Oc1cccc2cccnc12`: the GFP signal change (wild-type ribosome) was 7.63% (inactive), the OD600 change was 14.2% and the RFP signal change came to 1.55%.

Regarding `O=C(CCc1ccccc1F)N1CCN(c2ccccc2)CC1`, the GFP signal change (wild-type ribosome) was -5.11% (inactive), the OD600 change is -5.09% and the RFP signal change is -0.63%.

`COCC#Cc1ccc2c(c1)O[C@H](CN(C)Cc1ccc3c(c1)OCO3)[C@H](C)CN([C@H](C)CO)S2(=O)=O`: the GFP signal change (wild-type ribosome) was -2.4% (inactive), the OD600 change is -9.34% and the RFP signal change was -0.135%.

`C[C@@H]1CN([C@@H](C)CO)S(=O)(=O)c2ccc(/C=C/c3ccccc3)cc2O[C@@H]1CN(C)C(=O)Nc1cc(F)ccc1F`: the GFP signal change (wild-type ribosome) is -1.81% (inactive), the OD600 change was 7.09% and the RFP signal change came out at -0.095%.

`COc1cccc(CNC(=O)COC(=O)CN2C(=O)NC3(CCCCC3C)C2=O)c1` (stereo unspecified): the GFP signal change (wild-type ribosome) was 3.13% (inactive), the OD600 change is 0.95% and the RFP signal change was 0.493%.

`Cc1cc(C)cc(OCC(=O)Nc2ccc(N3CCOCC3)cc2N2CCOCC2)c1`: the GFP signal change (wild-type ribosome) is -2.33% (inactive), the OD600 change is 6.13% and the RFP signal change was 0.039%.

Take `COc1ccc(OC)c(-c2csc(NC(=O)COC(=O)C3CC3)n2)c1`: the GFP signal change (wild-type ribosome) is -18% (active), the OD600 change is -4.55% and the RFP signal change is 5.3%.

For the compound `COC(=O)C1=C(C)N(Cc2cccc(C(F)(F)F)c2)C(=NCc2ccccc2)NC1c1ccc(Cl)cc1` (stereo unspecified), the GFP signal change (wild-type ribosome) is -51.5% (inactive), the OD600 change was -79.1% and the RFP signal change was -15.9%.

`CC1(C(=O)NCc2ccco2)Cc2c(-c3ccc4c(c3)OCO4)ccnc2O1` (stereo unspecified): the GFP signal change (wild-type ribosome) was 10.2% (inactive), the OD600 change is 0.265% and the RFP signal change is -2.19%.

As for `O=C(Nc1cccc(Cl)c1)N1C[C@@H]2[C@H](c3ccccc31)[C@H](CO)N2C(=O)C1CC1`, the GFP signal change (wild-type ribosome) was -55.8% (inactive), the OD600 change was -75.7% and the RFP signal change stood at -10.1%.

For the compound `S=C(c1ccc(-c2ccccc2)o1)N1CCCCC1`, the GFP signal change (wild-type ribosome) is -28.2% (active), the OD600 change was -14.7% and the RFP signal change is -0.16%.

Turning to `CCc1nc(N2CCN(C(C)=O)CC2)c2c3c(sc2n1)CCCC3`, the GFP signal change (wild-type ribosome) was -24.3% (inactive), the OD600 change stood at -27.4% and the RFP signal change is -2.91%.

Turning to `CCc1noc(C)c1C(=O)OCC(=O)c1ccc(NC(=O)CC(C)C)cc1`, the GFP signal change (wild-type ribosome) was -6.83% (inactive), the OD600 change was determined as -38.8% and the RFP signal change worked out at 4.13%.

Regarding `CCCNC(=O)C[C@@H]1C[C@H]2c3cc(NC(=O)Nc4ccccc4F)ccc3O[C@H]2[C@H](CO)O1`, the GFP signal change (wild-type ribosome) is -3.87% (inactive), the OD600 change is -12.4% and the RFP signal change was 1.51%.

Take `C[C@@H]1CN([C@H](C)CO)C(=O)c2cccc(NC(=O)CCCCCC(=O)Nc3ccccc3N)c2O[C@H]1CN(C)CC1CCCCC1`: the GFP signal change (wild-type ribosome) is -16.1% (inactive), the OD600 change was -30.3% and the RFP signal change worked out at -6.11%.

For `N#Cc1cccc(C(=O)NCC2CCN(C(=O)C(=O)c3cc4ccccc4o3)CC2)c1`, the GFP signal change (wild-type ribosome) is -2.59% (inactive), the OD600 change was -1.64% and the RFP signal change was -0.945%.

In the case of `O=C(N/N=C/c1cc(Br)c(O)c([N+](=O)[O-])c1)C(O)(c1ccccc1)c1ccccc1`, the GFP signal change (wild-type ribosome) is -13.8% (inactive), the OD600 change was -17.8% and the RFP signal change is -3.16%.

As to `CCS(=O)(=O)Nc1ccc2c(c1)C(=O)N(C)[C@@H]1CC[C@H](CC(=O)N3CCCCC3)O[C@@H]1CO2`, the GFP signal change (wild-type ribosome) is -0.591% (inactive), the OD600 change is -4.1% and the RFP signal change is -3.67%.

With `CO[C@@H]1CN(C)C(=O)c2cc(NC(=O)C3CCCCC3)ccc2OC[C@@H](C)N(C(=O)Nc2ccc(C(F)(F)F)cc2)C[C@H]1C`, the GFP signal change (wild-type ribosome) is -0.109% (inactive) and 1.77% (inactive); the OD600 change is 2.19% and -2.79%; the RFP signal change was 2.17% and 2.36%.

Regarding `COc1cccc(S(=O)(=O)N2CC3(CCN(C)CC3)c3c(n(C)c4cc(OC)ccc34)[C@H]2CO)c1`, the GFP signal change (wild-type ribosome) is -0.483% (inactive), the OD600 change is -1.36% and the RFP signal change was 0.12%.

With `COc1ccc(CN(C)C[C@H]2Oc3ccc(NS(=O)(=O)c4ccc(Cl)cc4)cc3CC(=O)N([C@@H](C)CO)C[C@H]2C)cc1`, the GFP signal change (wild-type ribosome) is -45.9% (active), the OD600 change was -36.8% and the RFP signal change was -1.42%.

As for `C[C@H](CO)N1C[C@H](C)[C@H](CN(C)Cc2ccccc2)OCCCC[C@H](C)Oc2ccc(NC(=O)CCC(F)(F)F)cc2C1=O`, the GFP signal change (wild-type ribosome) is -1.2% (inactive), the OD600 change was -5.79% and the RFP signal change is -1.47%.
